Counter-ions that a name gives are not always drawn. ± gives the standard deviation of the averaged measurements.
The molecules below were run on E. coli TESEC Mtb Alr (assay: growth (OD600 after 10 h); higher = more growth (less inhibition)). Conditions: arabinose 10000 nM; compound 0.1 mM; raw OD600 reference: median of DMSO wells 0.264, cell-free background 0.041.
Protocol: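 TESEC Mtb Alr E. coli, or the Alr+ wild-type control, in 384-well plates with Prestwick library compounds at 0.1 mM and 1% DMSO, across arabinose induction levels of 1E3 to 1E7 nM. Growth is read as OD600 after 10 h at 37 °C in triplicate biological replicates.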

SMILES	growth
CC1(C)O[C@@H]2C[C@H]3[C@@H]4C[C@H](F)C5=CC(=O)C=C[C@]5(C)[C@@]4(F)[C@@H](O)C[C@]3(C)[C@]2(C(=O)CO)O1 [Fluocinolone acetonide]	0.263 ± 0.0058
O=C1CC[C@@H](C(=O)N2CSC[C@H]2C(=O)O)N1 [Pidotimod]	0.261 ± 0.005
Cc1cc(NS(=O)(=O)c2ccc(N)cc2)no1 [Sulfamethoxazole]	0.212 ± 0.011
CN(Cc1cnc2nc(N)nc(N)c2n1)c1ccc(C(=O)N[C@@H](CCC(=O)O)C(=O)O)cc1 (racemic) [Amethopterin (R,S)]	0.224 ± 0.011
CN(C)CCCN1c2ccccc2CCc2ccc(Cl)cc21 [Clomipramine hydrochloride]	0.03953 ± 0.00025
CN1CCN2c3ccccc3Cc3ccccc3C2C1 (stereo not given) [Mianserine hydrochloride]	0.283 ± 0.017
CCCN(CCC)C(=O)C(CCC(=O)O)NC(=O)c1ccccc1 (stereo not given) [Proglumide]	0.29 ± 0.017
CCCCOc1ccc(CC(=O)NO)cc1 [Bufexamac]	0.243 ± 0.0037
CC(C)CC(=O)N[C@H](C(=O)N[C@H](C(=O)N[C@@H](CC(C)C)[C@@H](O)CC(=O)N[C@@H](C)C(=O)N[C@@H](CC(C)C)[C@@H](O)CC(=O)O)C(C)C)C(C)C [Pepstatin A]	0.271 ± 0.0051
CO[C@@]1(NC(=O)C2SC(=C(C(N)=O)C(=O)O)S2)C(=O)N2C(C(=O)O)=C(CSc3nnnn3C)CS[C@@H]21 (stereo not given in full) [Cefotetan]	0.04147 ± 0.00015
CC[N+](CC)(CC)CCC(O)(c1ccccc1)C1CCCCC1 (stereo not given) [Tridihexethyl chloride]	0.2775 ± 0.0026
O=C1c2ccccc2C(=O)C1c1ccccc1 [Phenindione]	0.268 ± 0.011
CC(C)NC(=N)NC(=N)Nc1ccc(Cl)cc1 [Proguanil hydrochloride]	0.275 ± 0.0087
Cc1[nH]cnc1CN1CCc2c(c3ccccc3n2C)C1=O [Alosetron hydrochloride]	0.233 ± 0.014
O=c1cc(-c2ccc(O)c(O)c2)oc2cc(O)cc(O)c12 [Luteolin]	0.05 ± 0.0007
O=C1OC(CN2CCOCC2)CN1/N=C/c1ccc([N+](=O)[O-])o1 (stereo not given) [Furaltadone hydrochloride]	0.0409 ± 0.0001
O=C(c1ccc(OCCN2CCCCC2)cc1)c1c(-c2ccc(O)cc2)sc2cc(O)ccc12 [Raloxifene hydrochloride]	0.0428 ± 0.0024
CNS(=O)(=O)Cc1ccc2[nH]cc(CCN(C)C)c2c1 [Sumatriptan succinate]	0.258 ± 0.0057
Cc1ccc(C)c(OCCCC(C)(C)C(=O)O)c1 [Gemfibrozil]	0.22 ± 0.0045
O=C(NCC(O)CO)c1c(I)c(C(=O)NCC(O)CO)c(I)c(N(CCO)C(=O)CO)c1I (stereo not given) [Ioversol]	0.288 ± 0.013

SMILES	growth
CN(C)CCOC(c1ccc(Cl)cc1)c1ccccn1 (stereo not given) [Carbinoxamine maleate salt]	0.265 ± 0.006
C=CCSCC1Nc2cc(Cl)c(S(N)(=O)=O)cc2S(=O)(=O)N1 (stereo not given) [Althiazide]	0.2578 ± 0.0023
CC(=O)OCC(=O)[C@@]1(O)[C@H](C)C[C@H]2[C@@H]3CCC4=CC(=O)C=C[C@]4(C)[C@@]3(F)[C@@H](O)C[C@@]21C [Dexamethasone acetate]	0.226 ± 0.007
CC(C)(C)NCC(O)c1ccc(O)c(CO)c1 (stereo not given) [Salbutamol]	0.271 ± 0.0082
CC(C)NCC(O)c1cc(O)cc(O)c1 (stereo not given) [Metaproterenol sulfate, orciprenaline sulfate]	0.268 ± 0.01
CN(CCOc1ccc(NS(C)(=O)=O)cc1)CCc1ccc(NS(C)(=O)=O)cc1 [Dofetilide]	0.253 ± 0.008
N=c1nc(N2CCCCC2)cc(N)n1O [Minoxidil]	0.247 ± 0.014
Clc1ccccc1C(c1ccccc1)(c1ccccc1)n1ccnc1 [Clotrimazole]	0.0452 ± 0.00099
CC(=O)Oc1ccccc1C(=O)Nc1ncc([N+](=O)[O-])s1 [Nitazoxanide]	0.0417 ± 0.00046
CCOc1ccccc1OC(c1ccccc1)C1CNCCO1 (stereo not given) [Reboxetine mesylate]	0.253 ± 0.012
NC(=O)c1cc[n+](CC2=C(C(=O)[O-])N3C(=O)[C@@H](NC(=O)[C@@H](c4ccccc4)S(=O)(=O)O)[C@H]3SC2)cc1 [Cefsulodin sodium salt]	0.235 ± 0.007
CC(C)(C)NC(=O)[C@@H]1C[C@@H]2CCCC[C@@H]2CN1C[C@@H](O)[C@H](Cc1ccccc1)NC(=O)[C@H](CC(N)=O)NC(=O)c1ccc2ccccc2n1 [Saquinavir mesylate]	0.0491 ± 0.0035
CCCCOC(=O)c1ccc(O)cc1 [Butylparaben]	0.213 ± 0.0083
Cc1cn[nH]c1 [Fomepizole]	0.249 ± 0.0059
NC1CCN(c2nc3c(cc2F)c(=O)c(C(=O)O)cn3-c2ccc(F)cc2F)C1 (stereo not given) [Tosufloxacin hydrochloride]	0.0491 ± 0.00026
CN(C)CCN1C(=O)c2ccccc2N(C)c2ccccc21 [Dibenzepine hydrochloride]	0.286 ± 0.0089
Nc1nc(NC2CC2)c2ncn([C@H]3C=C[C@@H](CO)C3)c2n1 [Abacavir Sulfate]	0.253 ± 0.0039
O=C(NCCN1CCOCC1)c1ccc(Cl)cc1 [Moclobemide]	0.25 ± 0.0059
CC(C)C[C@H](NC(=O)[C@@H](O)[C@H](N)Cc1ccccc1)C(=O)O [Ubenimex]	0.2345 ± 0.0011
CC(C(=O)O)c1ccc(-c2ccccc2)c(F)c1 (stereo not given) [Flurbiprofen]	0.23 ± 0.0069

Reference: the supplement of paper PMC9262897, “Low-cost anti-mycobacterial drug discovery using engineered E. coli” (Nature Communications, 2022)
